Measurements reported in PubChem BioAssay AID1159580 (chemical genetic matrix, 2015).
“And” between values parts separate entries of the source, which are not always exact repeats. Identical values can stand only once. Among all 5,500 compounds or so, about 2,000 (36%) were called active. Another 18% or so got no clear call; they are omitted. Cut-off read from the data, not from the text of the source: active = normalized growth mostly below about 0.91 (no sharp cut-off); inconclusive = no clear call, values can overlap the other calls; inactive = mostly above about 0.92. The list shows a part of the results.

Assay: chemical genetic growth profiling, strain panel (AID 1159580);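 note: tested at 20 µM; growth read once vehicle control cultures reached saturation at 30 °C; 1 = growth at the plate median or of vehicle wells; lower values mean less growth of the strain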
Conditions: S. cerevisiae deletion strains, growth OD

Measured: normalized growth

COc1cc2c(c(OC)c1OC)-c1ccc(OC)c(=O)cc1[C@@H](NC(C)=O)CC2
inactive: locus YAL013W, strain DEP1, hits give low values 1.02 | locus YAL021C, strain ccr4, hits give low values 1.01 | locus YAL026C, strain drs2, hits give low values 1 | locus YAL030W, strain snc1, hits give low values 0.988 | locus YBL061C, strain skt5, hits give low values 1 | locus YBR009C, strain hhf1, hits give low values 0.985 | locus YBR021W, strain FUR4, hits give low values 1.04 | locus YBR023C, strain chs3, hits give low values 0.998 | locus YBR171W, strain sec66, hits give low values 1.01 | locus YBR229C, strain ROT2, hits give low values 1.02 | locus YBR231C, strain swc5, hits give low values 1.02 | locus YBR279W, strain paf1, hits give low values 1 | locus YCL011C, strain gbp2, hits give low values 1 | locus YCL016C, strain dcc1, hits give low values 0.986 | locus YCL029C, strain bik1, hits give low values 1.03 | locus YCL069W, strain vba3, hits give low values 1 | locus YCR088W, strain abp1, hits give low values 1.01 | locus YDL005C, strain med2, hits give low values 1.01 | locus YDL035C, strain GPR1, hits give low values 1.02 | locus YDL040C, strain nat1, hits give low values 1.01 | locus YDL074C, strain BRE1, hits give low values 1.04 | locus YDL101C, strain DUN1, hits give low values 1.02 | locus YDL134C, strain PPH21, hits give low values 1.02 | locus YDL185W, strain tfp1, hits give low values 1.04 | locus YDL192W, strain arf1, hits give low values 1.02 | locus YDR001C, strain nth1, hits give low values 1.02 | locus YDR069C, strain doa4, hits give low values 1.04 | locus YDR101C, strain arx1, hits give low values 1.02 | locus YDR137W, strain rgp1, hits give low values 0.988 | locus YDR159W, strain sac3, hits give low values 0.999 | locus YDR162C, strain NBP2, hits give low values 1.03 | locus YDR195W, strain ref2 0.974 | locus YDR297W, strain sur2, hits give low values 1.01 | locus YDR318W, strain mcm21, hits give low values 1.03 | locus YDR334W, strain swr1, hits give low values 1.01 | locus YDR335W, strain msn5, hits give low values 0.998 | locus YDR388W, hits give low values 1.03 | locus YDR392W, strain spt3, hits give low values 0.968 | locus YDR502C, strain sam2, hits give low values 1.02 | locus YEL003W, strain gim4, hits give low values 1 | locus YEL037C, strain rad23, hits give low values 1.01 | locus YEL061C, strain CIN8 (second series), hits give low values 0.999 | locus YEL061C, strain CIN8, hits give low values 1.01 | locus YER015W, strain faa2, hits give low values 1.01 | locus YER016W, strain bim1, hits give low values 0.963 | locus YER110C, hits give low values 1.02 | locus YER111C, strain swi4, hits give low values 1.02 | locus YER155C, strain BEM2 (second series), hits give low values 1.02 | locus YER155C, strain BEM2, hits give low values 1.01 | locus YER167W, strain BCK2, hits give low values 1.02 | locus YFR010W, strain ubp6, hits give low values 1.01 | locus YGL078C, strain dbp3, hits give low values 1.03 | locus YGL086W, strain mad1, hits give low values 1.02 | locus YGL167C, strain pmr1, hits give low values 1.02 | locus YGL173C, strain kem1, hits give low values 1.03 | locus YGL227W, strain vid30, hits give low values 1.01 | locus YGL240W, strain doc1, hits give low values 1.03 | locus YGL248W, strain PDE1, hits give low values 1.03 | locus YGL253W, strain hxk2, hits give low values 1 | locus YGR078C, strain PAC10, hits give low values 1.03 | locus YGR135W, strain pre9, hits give low values 1.03 | locus YGR229C, strain SMI1, hits give low values 1.02 | locus YGR252W, strain gcn5, hits give low values 1.07 | locus YHR013C, strain ard1, hits give low values 0.986 | locus YHR027C, strain rpn1, hits give low values 1.01 | locus YHR030C, strain SLT2, hits give low values 1.01 and 1.04 | locus YHR079C, strain IRE1 (second series), hits give low values 1.04 | locus YHR079C, strain IRE1, hits give low values 1.04 | locus YHR094C, strain hxt1, hits give low values 1.02 | locus YHR129C, strain ARP1, hits give low values 1.01 | locus YHR142W, strain chs7, hits give low values 0.996 | locus YHR200W, strain rpn10, hits give low values 1.03 | locus YIL066C, strain RNR3, hits give low values 1.02 | locus YIL073C, strain SPO22, hits give low values 1.04 | locus YIL125W, strain kgd1, hits give low values 1.03 | locus YIR030C, strain dcg1, hits give low values 1.04 | locus YJL092W, strain hpr5, hits give low values 1.01 | locus YJL095W, strain BCK1 (second series), hits give low values 1 | locus YJL095W, strain BCK1, hits give low values 1.04 and 1.02 | locus YJL115W, strain asf1, hits give low values 1.02 | locus YJL129C, strain trk1, hits give low values 1.01 | locus YJL134W, strain LCB3, hits give low values 1.02 | locus YJL154C, strain vps35, hits give low values 0.995 | locus YJL164C, strain tpk1, hits give low values 0.984 | locus YJL166W, strain qcr8, hits give low values 1.02 | locus YJL168C, strain set2, hits give low values 1.02 | locus YJL187C, strain SWE1 (second series), hits give low values 1.03 | locus YJR043C, strain POL32, hits give low values 1 | locus YJR066W, strain TOR1, hits give low values 0.988 | locus YJR075W, strain HOC1, hits give low values 1.02 | locus YKL009W, strain mrt4, hits give low values 1.01 | locus YKL068W, hits give low values 1.03 | locus YKL085W, strain MDH1 (second series), hits give low values 1.06 | locus YKL085W, strain MDH1, hits give low values 1.06 | locus YKL160W, strain elf1, hits give low values 1.02 | locus YKL190W, strain CNB1, hits give low values 1.01 | locus YKR001C, strain vps1, hits give low values 1.03 | locus YKR026C, strain gcn3, hits give low values 1.06 | locus YKR091W, strain srl3, hits give low values 0.985 | locus YLL001W, strain dnm1, hits give low values 1.01 | locus YLL026W, hits give low values 0.991 | locus YLL041C, strain sdh2, hits give low values 1.01 | locus YLR027C, strain aat2, hits give low values 1.01 | locus YLR039C, strain RIC1, hits give low values 1.05 | locus YLR058C, strain SHM2, hits give low values 1.03 | locus YLR102C, strain apc9, hits give low values 1.03 | locus YLR113W, strain HOG1, hits give low values 1.04 | locus YLR221C, strain rsa3, hits give low values 0.997 | locus YLR258W, strain gsy2, hits give low values 1.01 | locus YLR262C, strain YPT6 (second series), hits give low values 1.04 | locus YLR262C, strain YPT6, hits give low values 1.04 | locus YLR268W, strain sec22, hits give low values 1.04 | locus YLR320W, strain mms22, hits give low values 1.01 | locus YLR330W, strain CHS5, hits give low values 1.02 | locus YLR342W, strain FKS1 (second series), hits give low values 1.03 | locus YLR342W, strain FKS1, hits give low values 1.01 | locus YLR357W, strain rsc2, hits give low values 1.02 | locus YLR370C, strain arc18, hits give low values 1.01 | locus YLR371W, strain rom2, hits give low values 1.03 | locus YLR384C, strain iki3, hits give low values 1.02 | locus YLR418C, strain cdc73, hits give low values 1.06 | locus YML016C, strain PPZ1, hits give low values 1.03 | locus YML032C, strain rad52, hits give low values 1.02 | locus YML120C, strain ndi1, hits give low values 1.02 | locus YML124C, strain tub3, hits give low values 1.03 | locus YMR058W, strain fet3, hits give low values 1.01 | locus YMR078C, strain ctf18, hits give low values 1.04 | locus YMR125W, strain sto1, hits give low values 1.01 | locus YMR129W, hits give low values 1.02 | locus YMR205C, strain PFK2, hits give low values 1 | locus YMR223W, strain ubp8, hits give low values 1.04 | locus YMR231W, strain pep5, hits give low values 1.01 | locus YMR307W, strain GAS1, hits give low values 0.99 | locus YNL067W, strain RPL9B, hits give low values 1.03 | locus YNL071W, strain lat1, hits give low values 1 | locus YNL128W, strain TEP1, hits give low values 1.03 | locus YNL153C, strain GIM3, hits give low values 1.02 | locus YNL183C, strain NPR1, hits give low values 0.99 | locus YNL209W, strain ssb2, hits give low values 1 | locus YNL233W, strain BNI4, hits give low values 1.02 | locus YNL248C, strain rpa49, hits give low values 0.947 | locus YNL250W, strain rad50, hits give low values 1 | locus YNL271C, strain bni1, hits give low values 1.04 | locus YNL298W, strain CLA4, hits give low values 1.03 | locus YNL307C, strain MCK1, hits give low values 1.03 | locus YNL322C, strain KRE1 (second series), hits give low values 1.02 | locus YNR049C, strain mso1, hits give low values 1.03 | locus YNR052C, strain pop2, hits give low values 1.02 | locus YOL012C, strain htz1 0.756 | locus YOL147C, strain pex11, hits give low values 1.04 | locus YOR001W, strain rrp6, hits give low values 1.02 | locus YOR061W, strain CKA2, hits give low values 1.03 | locus YOR069W, strain VPS5, hits give low values 1.01 | locus YOR070C, strain gyp1, hits give low values 0.995 | locus YOR080W, strain dia2, hits give low values 1.02 | locus YOR083W, strain WHI5, hits give low values 1.02 | locus YOR106W, strain vam3, hits give low values 1.03 | locus YOR136W, strain idh2, hits give low values 1.02 | locus YOR144C, strain elg1, hits give low values 1.03 | locus YOR184W, strain ser1, hits give low values 1.04 | locus YOR231W, strain MKK1, hits give low values 1.03 | locus YOR265W, strain rbl2, hits give low values 1.01 | locus YOR270C, strain vph1, hits give low values 1.01 | locus YOR290C, strain snf2, hits give low values 1.01 | locus YOR316C, strain cot1, hits give low values 1.04 | locus YPL051W, strain arl3, hits give low values 1.02 | locus YPL055C, strain LGE1, hits give low values 1.04 | locus YPL078C, strain atp4, hits give low values 1.02 | locus YPL106C, strain sse1, hits give low values 0.989 | locus YPL240C, strain hsp82, hits give low values 1 | locus YPL241C, strain CIN2, hits give low values 1.01 | locus YPL256C, strain CLN2, hits give low values 1.12 | locus YPR119W, strain clb2, hits give low values 1.03 | locus YPR141C, strain kar3, hits give low values 1.05 | locus YPR163C, strain tif3, hits give low values 1.04 | locus YPR167C, strain met16, hits give low values 1.04 | strain wtn01, hits give low values 1.01
